Values joined by “and” are separate entries in the source; they are usually repeats but may differ in a detail not shown here. Equal values may be shown once. Records with an inconclusive call do not appear. A call without a number means that no potency is given here. Where a structure was tested more than once in an assay, its records may differ in their call. Active and inactive are the calls of the source. Unless noted, calls follow the shape of the dose curve; as a rule, active = well fitted curve in the direction sought with a large enough effect in the repeat runs; inconclusive = weak or mixed curves; inactive = no such curve, though single readings can be large; an effect the other way counts as inactive or inconclusive.
What was measured:
[1] = qHTS RealTime-Glo MT Cell Viability Assay in HepG2 cells - 16 hour (AID 1224885); also: nearly all actives have a fitted effect of over 50% in size
How it was run: (§1)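 HepG2 suspension premixed with RealTime-Glo reagents is plated at 600 cells per well and left 5 h at 37 C/5% CO2. Compounds in DMSO then go in, and bioluminescence reflecting viable cell number is recorded over 40 h.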

[2] = qHTS RealTime-Glo MT Cell Viability Assay in HEK293 cells - 24 hour (AID 1224886); also: top concentration of the series differs between compounds; nearly all actives have a fitted effect of over 50% in size
How it was run: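 Reads taken at 0, 8, 16, 24, 32 and 40 h from the same wells. HEK293 cells (600/well) carried RealTime-Glo reagents from seeding, with compound added after a 5 h settle at 37 C.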

[3] = qHTS RealTime-Glo MT Cell Viability Assay in HEK293 cells - 8 hour (AID 1224887); also: top concentration of the series differs between compounds; nearly all actives have a fitted effect of over 50% in size
How it was run: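 Measured as luminescence from the same continuously cultured HEK293 wells at successive time points (0, 8, 16, 24, 32, 40 h) after compound addition. Reagent present from seeding; dosing at 5 h; incubation 37 C.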

[4] = A CellTox Green Cytotoxicity Assay to monitor cytotoxicity in HEK293 cells - 16 hour (AID 1224888); also: nearly all actives have a fitted effect of over 35% in size
How it was run: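 Homogeneous no-lysis format: HEK293 cell suspension mixed with CellTox Green reagent, seeded, incubated 5 h at 37 C/5% CO2, then dosed by pintool with compound in DMSO.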

[5] = qHTS RealTime-Glo MT Cell Viability Assay in HepG2 cells - 0 hour (AID 1224889); also: nearly all actives have a fitted effect of over 50% in size; also: potency is read from the fitted curve at half-maximal effect
How it was run: as §1

[6] = A CellTox Green Cytotoxicity Assay to monitor cytotoxicity in HepG2 cells - 8 hour (AID 1224890); also: nearly all actives have a fitted effect of over 45% in size
How it was run: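 Fluorescent DNA-binding dye, 600 HepG2 cells/well, 5 h preincubation then compound in DMSO; same plates read at 0–40 h, 37 C.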

[7] = qHTS assay to identify small molecule antagonists of the estrogen receptor alpha (ER-alpha) signaling pathway using the BG1 cell line in the presence of 0.1 nM 17-beta-estradiol - cell viability counter screen (AID 1259241); also: nearly all actives have a fitted effect of over 40% in size
How it was run: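 VM7Luc4E2 cells (endogenous ER-alpha, 4×ERE-luciferase), hormone-starved 5 days in charcoal-stripped FBS, were treated with compounds plus 0.1 nM 17beta-estradiol for 22 hr at 37C; viability read in same wells as CellTiter-Fluor live-cell protease fluorescence.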

[8] = qHTS assay to identify small molecule antagonists of the androgen receptor (AR) signaling pathway using the MDA cell line in the presence of 0.5 nM R1881 - cell viability counter screen (AID 1259242); also: nearly all actives have a fitted effect of over 45% in size
How it was run: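 Human breast carcinoma MDA-kb2 cells, cultured without CO2, receive compounds alongside 0.5 nM (final) R1881 agonist. After 16 hr at 37C, viability is taken as live-cell protease signal.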

[9] = biological target: Estrogen receptor (Homo sapiens) (UniProt P03372); assay: qHTS assay to identify small molecule antagonists of the estrogen receptor alpha (ER-alpha) signaling pathway using the BG1 cell line in the presence of 0.1 nM 17-beta-estradiol (AID 1259244); also: nearly all actives have a fitted effect of over 50% in size
How it was run: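 Seeding of stripped-serum-adapted VM7Luc4E2 cells, 24 h attachment, compound transfer, then 0.1 nM final 17beta-estradiol; after 22 h incubation, ONE-Glo reagent and luminescence reading.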

[10] = qHTS assay to identify small molecule HDAC inhibitors (AID 1259364); also: potency is read from the fitted curve at half-maximal effect;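 also: wild-type HCT-116 cells with endogenous class I/II HDAC activity; nearly all actives have a fitted effect of over 45% in size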
How it was run: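 After a 2 hr compound incubation (37C, 5% CO2), HCT-116 cells seeded at 1,500/well the day before received HDAC-Glo reagent; signal read as luminescence after 30 min at room temperature.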

[11] = qHTS assay to identify small molecule HDAC inhibitors - cell viability counter screen (AID 1259365)
How it was run: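 Wild-type HCT-116 cells were seeded at 1,500 per well, incubated overnight at 37 C, then exposed to compounds in DMSO for 2hr. Viability was read by CellTiter-Glo luminescence after 30min at room temperature.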

[12] = qHTS assay to identify small molecule agonists of the sonic hedgehog signaling (Shh) pathway - cell viability counter screen (AID 1259366); also: nearly all actives have a fitted effect of over 50% in size
How it was run: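 NIH/3T3-derived 3T3 Gli1-Luc cells (stable Gli1-responsive firefly luciferase reporter) were seeded, rested 4 hr at 37 C/5% CO2, then exposed to compounds in DMSO for 24 hr; viability was read by CellTiter-Fluor fluorescence in the same wells.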

[13] = qHTS assay to identify small molecule antagonists of the sonic hedgehog signaling (Shh) pathway - cell viability counter screen (AID 1259367); also: nearly all actives have a fitted effect of over 55% in size; also: potency is read from the fitted curve at half-maximal effect
How it was run: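 CellTiter-Fluor signal in conditioned medium-stimulated 3T3 Gli1-Luc cells, 23 hr compound exposure, 37C.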

[14] = qHTS assay to identify small molecule agonists of the sonic hedgehog signaling (Shh) pathway (AID 1259368; calls by dose curve; also: series mostly up to about 92 µM; nearly all actives have a fitted effect of over 15% in size)
How it was run: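 Stable NIH/3T3 Gli1-Luc reporter clone; 24 hr cpd exposure after a 4 hr settling period; luminescence endpoint.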

[15] = qHTS assay to identify small molecule antagonists of the sonic hedgehog signaling (Shh) pathway (AID 1259369; calls by dose curve; also: nearly all actives have a fitted effect of over 45% in size; also: potency is read from the fitted curve at half-maximal effect)
How it was run: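 Gli1 transcriptional reporter (firefly Luc) in NIH/3T3 background, conditioned-medium activated. 24hr exposure, luminescence endpoint.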

[16] = qHTS assay to identify small molecule agonists of the androgen receptor (AR) signaling pathway in the presence of an antagonist - cell viability counter screen (AID 1259379);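 also: MDA-kb2 human breast cancer cells carrying an MMTV luciferase reporter; series mostly up to about 92 µM; nearly all actives have a fitted effect of over 25% in size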
How it was run: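 Counter screen for cell viability run in parallel with the AR agonist-mode luciferase assay. MDA-kb2 cells were co-treated with nilutamide (3.0uM final) and compounds, then incubated 16 hr at 37C, and CellTiter-Fluor fluorescence was measured.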

[17] = biological target: Estrogen receptor beta (Homo sapiens) (UniProt Q92731); assay: qHTS assay to identify small molecule agonists of the estrogen receptor beta (ER-beta) signaling pathway (AID 1259377; active = well fitted activation curve with a large enough effect in the signal ratio in the repeat runs, not every such curve was filed as active; the % refers to the signal ratio)
How it was run: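 ER-beta-UAS-bla HEK293T (GripTite) cells carrying a UAS-driven beta-lactamase reporter, in medium with 2% charcoal-stripped FBS, were exposed to compounds for 16 hr at 37C; LiveBLAzer B/G FRET substrate was then added and fluorescence read after 2 hours at room temperature.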

[18] = biological target: Estrogen receptor beta (Homo sapiens) (UniProt Q92731); assay: qHTS assay to identify small molecule antagonists of the estrogen receptor beta (ER-beta) signaling pathway (AID 1259378; active = well fitted inhibition curve with a large enough effect in the signal ratio in the repeat runs, not every such curve was filed as active; the % refers to the signal ratio)
How it was run: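 Antagonist mode: compounds added to beta-lactamase reporter HEK293T ER-beta-UAS cells stimulated with E2 (1nM final), 16 hr at 37C. LiveBLAzer B/G FRET substrate, 2 hours room temperature, fluorescence read-out.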

[19] = qHTS assay to identify small molecule phospholipidosis (PLD) inducers (AID 1259344; active = well fitted curve in the direction sought with a large enough effect; an effect the other way counts as inactive or inconclusive)
How it was run: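 Accumulated phospholipid, stained red by LipidTOX during 24 h compound treatment of HepG2 cells at 37 C, is quantified from images as pit number and intensity, normalised per cell using Hoechst-stained nuclei.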

[20] = biological target: Androgen receptor (Homo sapiens) (UniProt P10275); assay: qHTS assay to identify small molecule antagonists of the androgen receptor (AR) signaling pathway using the MDA cell line in the presence of 0.5 nM R1881 (AID 1259243); also: nearly all actives have a fitted effect of over 50% in size
How it was run: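 Cells: MDA-kb2 (MMTV-luc). Stimulus: 0.5 nM R1881. Time: 16 hr, 37C, no CO2. Detection: ONE-Glo luminescence after 30 min at RT.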

Chain of Estrogen receptor (Homo sapiens) (P03372 whole entry, looked up): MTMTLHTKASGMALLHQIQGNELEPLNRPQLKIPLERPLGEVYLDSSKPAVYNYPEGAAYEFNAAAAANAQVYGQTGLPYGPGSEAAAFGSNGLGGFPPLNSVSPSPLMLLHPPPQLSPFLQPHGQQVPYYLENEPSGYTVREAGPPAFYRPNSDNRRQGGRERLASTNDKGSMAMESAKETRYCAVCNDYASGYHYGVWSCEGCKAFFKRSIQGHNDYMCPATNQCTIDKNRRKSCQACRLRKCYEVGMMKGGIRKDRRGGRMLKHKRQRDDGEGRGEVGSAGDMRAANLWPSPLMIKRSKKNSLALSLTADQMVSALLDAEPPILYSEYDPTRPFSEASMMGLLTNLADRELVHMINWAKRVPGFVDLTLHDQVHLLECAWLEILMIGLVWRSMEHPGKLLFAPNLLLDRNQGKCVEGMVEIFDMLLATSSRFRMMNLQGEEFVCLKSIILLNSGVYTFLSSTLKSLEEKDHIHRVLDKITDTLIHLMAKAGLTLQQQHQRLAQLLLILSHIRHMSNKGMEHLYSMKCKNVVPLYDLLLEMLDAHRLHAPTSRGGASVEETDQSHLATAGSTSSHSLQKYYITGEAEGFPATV
Chain of Estrogen receptor beta (Homo sapiens) (Q92731 whole entry, looked up): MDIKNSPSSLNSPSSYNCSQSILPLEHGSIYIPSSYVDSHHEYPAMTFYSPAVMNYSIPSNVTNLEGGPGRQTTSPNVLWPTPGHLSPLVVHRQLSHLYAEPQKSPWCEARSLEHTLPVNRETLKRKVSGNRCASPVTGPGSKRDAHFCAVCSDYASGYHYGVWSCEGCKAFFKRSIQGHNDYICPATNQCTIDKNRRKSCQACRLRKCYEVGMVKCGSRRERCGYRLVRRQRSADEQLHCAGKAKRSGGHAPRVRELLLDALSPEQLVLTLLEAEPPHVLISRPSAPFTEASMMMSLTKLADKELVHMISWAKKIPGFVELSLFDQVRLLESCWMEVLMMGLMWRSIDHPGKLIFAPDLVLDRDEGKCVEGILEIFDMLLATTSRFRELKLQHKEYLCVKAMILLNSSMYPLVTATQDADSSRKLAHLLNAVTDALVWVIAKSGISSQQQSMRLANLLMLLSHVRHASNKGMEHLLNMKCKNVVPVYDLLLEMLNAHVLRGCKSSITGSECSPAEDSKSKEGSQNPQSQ
Chain of Androgen receptor (Homo sapiens) (P10275 whole entry, looked up): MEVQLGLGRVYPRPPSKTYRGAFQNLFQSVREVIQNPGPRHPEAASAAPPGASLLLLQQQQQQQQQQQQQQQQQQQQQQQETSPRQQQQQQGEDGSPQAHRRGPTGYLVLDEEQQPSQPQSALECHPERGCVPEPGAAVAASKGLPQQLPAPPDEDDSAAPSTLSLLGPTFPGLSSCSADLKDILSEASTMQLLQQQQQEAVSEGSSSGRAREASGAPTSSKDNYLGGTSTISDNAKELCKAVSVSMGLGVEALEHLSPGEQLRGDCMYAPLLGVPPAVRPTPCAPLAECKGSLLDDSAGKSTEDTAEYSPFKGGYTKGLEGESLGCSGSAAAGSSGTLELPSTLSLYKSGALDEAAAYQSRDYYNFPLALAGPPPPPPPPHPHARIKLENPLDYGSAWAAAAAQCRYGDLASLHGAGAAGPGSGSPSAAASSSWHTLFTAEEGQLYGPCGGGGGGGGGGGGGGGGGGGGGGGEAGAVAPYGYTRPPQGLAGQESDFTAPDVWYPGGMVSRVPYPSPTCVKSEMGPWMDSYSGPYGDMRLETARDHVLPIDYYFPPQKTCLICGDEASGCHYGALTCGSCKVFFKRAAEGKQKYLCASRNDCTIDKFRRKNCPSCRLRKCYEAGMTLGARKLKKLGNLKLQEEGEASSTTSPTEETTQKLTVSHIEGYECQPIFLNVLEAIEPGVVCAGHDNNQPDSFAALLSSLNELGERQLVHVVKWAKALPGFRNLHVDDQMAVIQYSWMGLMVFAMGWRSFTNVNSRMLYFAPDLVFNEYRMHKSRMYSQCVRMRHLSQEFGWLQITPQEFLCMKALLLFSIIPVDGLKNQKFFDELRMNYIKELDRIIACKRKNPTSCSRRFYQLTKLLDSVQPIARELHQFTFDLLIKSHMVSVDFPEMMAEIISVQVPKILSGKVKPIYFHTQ

Structure (SMILES)	outcome [1]	Potency [2]	Potency [3]	outcome [4]	Potency [5]	Potency [6]	Potency [7]	outcome [8]	Potency [9]	Potency [10]	outcome [11]	Potency [12]	Potency [13]	outcome [14]	Potency [15]	Potency [16]	Potency [17]	Potency [18]	outcome [19]	Potency [20]
CC(O)COCC(C)O (stereo unspecified)	inactive	inactive	inactive	inactive	inactive	inactive	inactive	inactive	inactive	inactive	inactive	inactive	inactive	inactive	inactive	inactive	–	–	–	–
Cc1ccc2oc(=O)ccc2c1	inactive	inactive	inactive	inactive	inactive	inactive	inactive	inactive	inactive	inactive	inactive	inactive	inactive	–	inactive	inactive	inactive	inactive	–	–
CCCCCCCCCC	inactive	inactive	inactive	inactive	inactive	inactive	inactive	inactive	inactive	inactive	inactive	inactive	inactive	inactive	inactive	inactive	inactive	inactive	–	–
Cc1cnc(C(=O)NCCc2ccc(S(=O)(=O)NC(=O)NC3CCCCC3)cc2)cn1	inactive	inactive	inactive	inactive	inactive	inactive	inactive	inactive	inactive	inactive	inactive	inactive	inactive	inactive	inactive	inactive	–	inactive	inactive	–
CC1=C(C)S(=O)(=O)CCS1(=O)=O	inactive	inactive	inactive	inactive	inactive	inactive	inactive	inactive	inactive	inactive	inactive	inactive	inactive	–	21.3 µM (active) and 38.6 µM (active)	inactive	inactive	inactive	–	–
CC(=O)c1ccccc1	inactive	inactive	inactive	inactive	inactive	inactive	inactive	inactive	inactive	inactive	inactive	inactive	inactive	–	inactive	inactive	–	–	–	–
O=C(O)CC(C(=O)O)C(CC(=O)O)C(=O)O (stereo unspecified)	inactive	inactive	inactive	inactive	inactive	inactive	inactive	inactive	inactive	inactive	inactive	inactive	inactive	–	inactive	inactive	–	–	–	–
CCC(O)OC(O)CC (stereo unspecified)	inactive	inactive	inactive	inactive	inactive	inactive	inactive	inactive	inactive	inactive	inactive	inactive	inactive	inactive	inactive	inactive	–	–	–	–
CCCCC(CC)COC(=O)CCCCC(=O)OCC(CC)CCCC (stereo unspecified)	inactive	inactive	inactive	inactive	inactive	inactive	inactive	inactive	inactive	inactive	inactive	inactive	inactive	–	inactive	inactive	inactive	inactive	–	–
CC(c1cc2ccccc2s1)N(O)C(N)=O (stereo unspecified)	inactive	inactive	inactive	inactive	inactive	inactive	inactive	inactive	inactive	inactive	inactive	inactive	inactive	–	inactive	inactive	inactive	inactive	inactive	inactive
Fc1ccc(Br)cc1	inactive	inactive	inactive	inactive	inactive	inactive	inactive	inactive	inactive	inactive	inactive	inactive	–	–	inactive	inactive	–	–	–	–
CCCCCCCCCCCCOCCO	inactive	inactive	inactive	inactive	inactive	inactive	inactive	inactive	–	inactive	inactive	inactive	48.6 µM (active) and inactive	inactive	27.3 µM (active) and inactive	inactive	–	–	–	inactive
c1c[nH]cn1	inactive	inactive	inactive	inactive	inactive	inactive	inactive	inactive	inactive	inactive	inactive	inactive	–	inactive	inactive	inactive	inactive	inactive	–	–
C#CCN(C)Cc1ccccc1	inactive	inactive	inactive	inactive	inactive	inactive	inactive	inactive	inactive	inactive	inactive	inactive	inactive	–	inactive	inactive	inactive	inactive	inactive	–
C[Si](O[Si](C)(C)C)O[Si](C)(C)C	inactive	inactive	inactive	inactive	inactive	inactive	inactive	inactive	–	inactive	inactive	inactive	inactive	–	inactive	inactive	inactive	inactive	–	inactive
O=C(O)CCCCCCCCCCC(=O)O	inactive	inactive	inactive	inactive	inactive	inactive	inactive	inactive	inactive	21.9 µM (active) and 21.7 µM (active)	inactive	inactive	–	inactive	inactive	inactive	–	–	–	–
C[C@H]1C[C@@H]2[C@H]([C@@H](O)C[C@@]3(C)[C@H]2CC[C@]3(O)C(=O)CO)[C@@]2(C)C=CC(=O)C=C12	inactive	inactive	inactive	inactive	871 nM (active) and 1.9 µM (active)	inactive	inactive	inactive	–	inactive	inactive	inactive	inactive	–	inactive	inactive	–	–	inactive	inactive

Source: PubChem BioAssay (Tox21)
